Laboratory results reported in PubChem BioAssay (Tox21).
Records with an inconclusive call do not appear. Entries that show only a call come without a potency. Unmarked numbers belong to inactive results. Calls of active or inactive are those of the source. Calls follow the shape of the dose curve; as a rule, active = well fitted cell-killing curve with a large enough effect in the repeat runs; inconclusive = weak or mixed curves, or effect the other way; inactive = flat fitted curve, though single readings scatter.

Tests used:
[1] = cAMP Responsive Elements (CRE) small molecule antagonists, cell-based qHTS assay: qHTS cell viability counter screen (AID 2060913); settings: CRE-bla HEK293T viability, CellTiter-Glo luminescence, 5 h; series mostly up to 92.4 µM; also: nearly all actives have a fitted effect of over 40% in size
How it was run: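 Steps: cells plated and held 18 hrs at 37 C/5% CO2; compounds and NKH477 (0.25 uM final) added; 3 hrs incubation; reporter substrate read; CellTiter-Glo added to measure cytotoxicity by luminescence.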

[2] = cAMP Responsive Elements (CRE) small molecule agonists, cell-based qHTS assay: qHTS cell viability counter screen (AID 2060914); settings: CRE-bla HEK293T viability, CellTiter-Glo luminescence, 5 h; series mostly up to 92.4 µM;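 also: viability read after 3 h of compound exposure; nearly all actives have a fitted effect of over 50% in size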
How it was run: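 CRE-bla HEK293T cells in 10% dialyzed FBS medium were exposed to compounds for 3 h at 37C after 18 h plating. CellTiter-Glo was then added in the same wells, and luminescence was read after 30 min at room temperature.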
Potency is read from the fitted curve at half-maximal effect.

Compound	Potency [1]	Potency [2]	viability change, negative = cytotoxic [1]	activity change, negative = cytotoxicity [2]
OCc1c2ccccc2cc2ccccc12	inactive	inactive	–	–
COC1=C(OC)C(=O)C(CCCCCCCCCCO)=C(C)C1=O	inactive	inactive	–	–
CCC(C)CO (stereo not drawn)	inactive	inactive	–	–
CC(=O)Nc1ccc(O)cc1	inactive	inactive	–	–
CN1CCC(=C2c3ccccc3C=Cc3ccccc32)CC1	inactive	inactive	–	–
C[N+](C)(C)CC(O)CC(=O)[O-] (stereo not drawn)	inactive	inactive	–	–
CC(C)CCCC(C)NCCC(C)C (stereo not drawn)	inactive	inactive	–	–
C/C=C/c1ccc(OCC)c(O)c1	inactive	inactive	–	–
CC(C)(C)C(O)/C=C/c1ccc2c(c1)OCO2 (stereo not drawn)	inactive	inactive	–	–
CCCCCCCC/C=C\CCCCCCCC(=O)OCCOC(=O)CCCCCCC/C=C\CCCCCCCC	inactive	inactive	–	–
Cn1cnc2c1c(=O)[nH]c(=O)n2C	inactive	inactive	–	–
C[C@@H]1C[C@H]2[C@@H]3CCC4=CC(=O)C=C[C@]4(C)[C@@]3(F)[C@@H](O)C[C@]2(C)[C@@]1(O)C(=O)CO	inactive	inactive	–	–
COc1cc(CNC(=O)CCCC/C=C/C(C)C)ccc1O	inactive	inactive	–	–
C=C(C)C(=O)OC(C)C	inactive	inactive	–	–
O=S(=O)(Oc1ccc(Cl)cc1)c1ccccc1	inactive	inactive	–	–
NC(=O)Nc1ccc(Cl)c(Cl)c1	inactive	inactive	–	–
CC(C)NC(=O)NC(C)C	inactive	inactive	–	–
CC(=O)O[C@H](CC(=O)[O-])C[N+](C)(C)C	inactive	inactive	–	–
COC(=O)c1ccc(NC(C)=O)cc1OC	inactive	inactive	–	–
NCCOCCN	inactive	inactive	–	–
COCCOC(=O)CC#N	inactive	inactive	–	–
CC(=O)CCCCn1c(=O)c2c(ncn2C)n(C)c1=O	inactive	inactive	–	–
O=C1NC2NC(=O)NC2N1 (stereo not drawn)	inactive	inactive	–	–

Compound	Potency [1]	Potency [2]	viability change, negative = cytotoxic [1]	activity change, negative = cytotoxicity [2]
COC(=O)C1=C(C)NC(C)=C(C(=O)O[C@@H]2CCCN(Cc3ccccc3)C2)[C@@H]1c1cccc([N+](=O)[O-])c1	inactive	inactive	–	–
CC(C)(C)C(=O)CCc1ccc(Cl)cc1	inactive	inactive	–	–
Nc1cccc(S(=O)(=O)c2cccc(N)c2)c1	inactive	inactive	–	–
CC1=NC(C)OC1C (stereo not drawn)	inactive	inactive	–	–
CC(C)=CCC/C(C)=C\CO	inactive	inactive	–	–
CCOC(=O)c1ccccc1C	inactive	inactive	–	–
C[C@H]1C[C@@H]2[C@H]([C@@H](O)C[C@@]3(C)[C@H]2CC[C@]3(O)C(=O)CO)[C@@]2(C)C=CC(=O)C=C12	inactive	inactive	–	–
C/C=C(\C)C(=O)OCCc1ccccc1	inactive	inactive	–	–
COc1ccc(S(=O)(=O)N2c3ccc(Cl)cc3[C@@](O)(c3ccccc3Cl)[C@H]2C(=O)N2CCC[C@@H]2C(N)=O)cc1OC	inactive	inactive	–	–
CC(C)=CCCC(C)CCOC=O (stereo not drawn)	inactive	inactive	–	–
C/C=C/c1ccc(OC)cc1	inactive	inactive	–	–
NC(=O)c1ccccc1Cl	inactive	inactive	–	–
Cc1ccc(O)c2ncccc12	inactive	inactive	–	–
Clc1ccc(Cl)c(Cl)c1Cl	inactive	inactive	–	–
CCOC(=O)CCc1ccccc1	inactive	inactive	–	–
COc1cccc(OC)c1	inactive	inactive	–	–
C/C=C(\C)C(=O)OCc1ccccc1	inactive	inactive	–	–
CCOc1cc(NC(C)=O)ccc1C(=O)OC	inactive	inactive	–	–
CC(C)(C)c1cc(C=O)cc(C(C)(C)C)c1O	inactive	inactive	–	–
COC(=O)CCCCC(=O)OC	inactive	inactive	–	–
CN(C)CC/C=C1\c2ccccc2COc2ccccc21	inactive	inactive	–	–
CCC(C)(O)CCCC(C)C (stereo not drawn)	inactive	inactive	–	–
O=C1[C@H](CC[C@H](O)c2ccc(F)cc2)[C@@H](c2ccc(O)cc2)N1c1ccc(F)cc1	inactive	inactive	–	–

Compound	Potency [1]	Potency [2]	viability change, negative = cytotoxic [1]	activity change, negative = cytotoxicity [2]
CC1CCC(C(C)C)C(O)C1 (stereo not drawn)	inactive	inactive	–	–
NC(=O)c1ccc([N+](=O)[O-])cc1	inactive	inactive	–	–
CCCCCCCCCCCCOCCO	inactive	inactive	–	–
O=C(CCCN1CCC(O)(c2ccc(Cl)cc2)CC1)c1ccc(F)cc1	inactive	inactive	–	–
COc1cc2c(N3CCN(C(=O)Nc4ccc(OC(C)C)cc4)CC3)ncnc2cc1OCCCN1CCCCC1	inactive	inactive	–	–
C#CC(O)CCC (stereo not drawn)	inactive	inactive	–	–
COCN(COC)c1nc(N(COC)COC)nc(N(COC)COC)n1	inactive	inactive	–	–
OCC1CC=CCC1 (stereo not drawn)	inactive	inactive	–	–
CC(=O)N[C@@H](Cc1ccc(O)cc1)C(=O)O	inactive	inactive	–	–
O=C(O)c1cn(C2CC2)c2cc(N3CCNCC3)c(F)cc2c1=O	inactive	inactive	–	–
CCOC(=O)Nc1ccc2c(c1)N(C(=O)CCN1CCOCC1)c1ccccc1S2	inactive	inactive	–	–
CCN1CCCC1CNC(=O)c1cc(S(=O)(=O)CC)c(N)cc1OC (stereo not drawn)	inactive	inactive	–	–
O=C(O)c1cccc([N+](=O)[O-])c1	inactive	inactive	–	–
CC1CC(=O)CC(C)(C)C1 (stereo not drawn)	inactive	inactive	–	–
O=C(/C=C/c1ccc(O)c(O)c1)O[C@@H]1C[C@](O)(C(=O)O)C[C@@H](O)[C@H]1O	inactive	inactive	–	–
CC(C)(C)CCCCCCOC(=O)c1ccccc1C(=O)OCCCCCCC(C)(C)C	inactive	inactive	–	–
Cc1c(C)c([N+](=O)[O-])c(C(C)(C)C)c([N+](=O)[O-])c1C	inactive	inactive	–	–
BrCCOc1ccccc1	inactive	inactive	–	–
CN1CCOC(c2ccccc2)c2ccccc2C1 (stereo not drawn)	inactive	inactive	–	–
Oc1ccc(Cl)c2cccnc12	inactive	inactive	–	–
CN/C(=C\[N+](=O)[O-])NCCSCc1ccc(CN(C)C)o1	inactive	inactive	–	–
CCOC(CN1CCN(CC(C)C(=O)c2ccccc2)CC1)c1ccccc1 (stereo not drawn)	–	–	1.27% [at 18.9 µM]	-1.12% [at 18.9 µM]
COC(=O)/C=C\C(=O)O	inactive	inactive	–	–

Compound	Potency [1]	Potency [2]	viability change, negative = cytotoxic [1]	activity change, negative = cytotoxicity [2]
O=[N+]([O-])c1ccc(Nc2ccc(Nc3ccccc3)c(S(=O)(=O)O)c2)c([N+](=O)[O-])c1	inactive	inactive	–	–
OC/C(Br)=C(\Br)CO	inactive	inactive	–	–
CCCCC(=O)N(C)C	inactive	inactive	–	–
CC(=O)N1CCN(c2ccc(OC[C@H]3CO[C@](Cn4ccnc4)(c4ccc(Cl)cc4Cl)O3)cc2)CC1	54.5 µM (active)	68.6 µM (active)	–	–
CCC/C=C(\C=O)CC	inactive	inactive	–	–
C/C(=N\[Si](C)(C)C)O[Si](C)(C)C	inactive	inactive	–	–
Nc1ccc(S(N)(=O)=O)cc1	inactive	inactive	–	–
CCOC(=O)NNc1nncc2ccccc12	inactive	inactive	–	–
Cc1ccc(C2OC[C@@H]3OC(c4ccc(C)cc4)O[C@H]([C@H](O)CO)[C@@H]3O2)cc1 (stereo partly drawn)	inactive	inactive	–	–
CCCCOC(=O)CC(CC(=O)OCCCC)(OC(C)=O)C(=O)OCCCC	inactive	inactive	–	–
CC(=O)Nc1cccc(O)c1	inactive	inactive	–	–
O=C1OC(=O)c2cc(-c3ccc4c(c3)C(=O)OC4=O)ccc21	inactive	inactive	–	–
CCCCCCCCCCOS(=O)(=O)O	inactive	inactive	–	–
CCCCOC(=O)CO	inactive	inactive	–	–
CCCCCCCCCCCCCCCC(=O)OC/C=C(C)/C=C/C=C(C)/C=C/C1=C(C)CCCC1(C)C	inactive	inactive	–	–
O=C(Oc1ccccc1C(=O)O)c1ccccc1O	inactive	inactive	–	–
CN(Cc1cc(Br)cc(Br)c1N)C1CCCCC1	inactive	inactive	–	–
NS(=O)(=O)c1cc2c(cc1C(F)(F)F)NC(Cc1ccccc1)NS2(=O)=O (stereo not drawn)	inactive	inactive	–	–
CC1(C)O[C@@H]2[C@@H](CO[C@@]3(COS(N)(=O)=O)OC(C)(C)O[C@@H]23)O1	inactive	inactive	–	–
O=CC1CC1	inactive	inactive	–	–
CC(C)COC(=O)COc1ccc(Cl)cc1Cl	inactive	inactive	–	–
Cc1ccc(C(=O)O)cc1[N+](=O)[O-]	inactive	inactive	–	–
CO[C@@H]1[C@@H](OC(N)=O)[C@@H](O)[C@H](Oc2ccc3c(O)c(NC(=O)c4ccc(O)c(CC=C(C)C)c4)c(=O)oc3c2C)OC1(C)C	inactive	inactive	–	–

Compound	Potency [1]	Potency [2]	viability change, negative = cytotoxic [1]	activity change, negative = cytotoxicity [2]
C=C(C)C(=O)O[C@H]1C[C@@H]2CC[C@@]1(C)C2(C)C	inactive	inactive	–	–
CC(C)(C)CC(C)(C)N	inactive	inactive	–	–
O=c1cc[nH]c(=S)[nH]1	inactive	inactive	–	–
Cc1cccc2cccnc12	inactive	inactive	–	–
CCCCCCCCCCCCC1CO1 (stereo not drawn)	inactive	inactive	–	–
C=C[Si](OC(C)=O)(OC(C)=O)OC(C)=O	inactive	inactive	–	–
CCOC(=O)[C@H](CCc1ccccc1)N[C@@H](C)C(=O)N1Cc2cc(OC)c(OC)cc2C[C@H]1C(=O)O	inactive	inactive	–	–
CCOC(=O)CN1CCCC1=O	inactive	inactive	–	–
CC1CCc2nccnc21 (stereo not drawn)	inactive	inactive	–	–
CN1Cc2cc(C(=O)N3CCC(C4CCNCC4)CC3)ccc2N[C@@H](CC(=O)O)C1=O	inactive	inactive	–	–
O=C1c2ccccc2C(=O)c2c(Cl)cccc21	inactive	inactive	–	–
C=CCc1ccccc1OCC(O)CNC(C)C (stereo not drawn)	inactive	inactive	–	–
Cn1c(NCCN(CCO)CCCc2ccc([N+](=O)[O-])cc2)cc(=O)n(C)c1=O	inactive	inactive	–	–
c1coc(CNc2ncnc3nc[nH]c23)c1	inactive	inactive	–	–
O=C1NC(=O)c2ccccc21	inactive	inactive	–	–
CCOC(=O)c1ncn2c1CN(C)C(=O)c1cc(F)ccc1-2	inactive	inactive	–	–
CCCCCCCC	inactive	inactive	–	–
CCCCCCCC=O	inactive	inactive	–	–
O=Cc1c(Cl)cccc1Cl	inactive	inactive	–	–
Nc1cc([N+](=O)[O-])ccc1O	inactive	inactive	–	–
O=C(O)c1cccnc1	inactive	inactive	–	–
CCCOc1ccc(S(=O)(=O)N2CCN(CC)CC2)cc1-c1nc2c(CC)n(Cc3ccccn3)nc2c(=O)[nH]1	inactive	inactive	–	–
